Tau fibril ThT: qHTS for Inhibitors of Tau Fibril Formation, Thioflavin T Binding | Microtubule-associated protein tau (Homo sapiens), P10636 | recombinant tau K18 P301L, heparin-induced fibrillization, ThT fluorescence | Potency, µM (highest dose often 57.4 µM), for the others: at the highest dose activity, negative = inhibition, usual class: inhibitors | 2.1% of 270,000 active; note: potency is the fitted concentration of half-maximal effect; nearly all actives have a fitted effect of over 55% in size
Target sequence (P10636 561-689 P618L limits assumed): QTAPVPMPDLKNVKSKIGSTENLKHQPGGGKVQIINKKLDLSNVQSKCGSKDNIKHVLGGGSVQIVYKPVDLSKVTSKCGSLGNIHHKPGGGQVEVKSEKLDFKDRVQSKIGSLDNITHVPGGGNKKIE
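Using a mix of unlabeled (15 uM) and Alexa 594-labeled (0.24 uM) tau K18 P301L, heparin-triggered fibrillization over 6 hr at 37 C was scored by ThT fluorescence.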
Tau fluor cs: Counterscreen qHTS for Inhibitors of Tau Fibril Formation, Fluorescence Polarization; AID 1463, 2008; Potency, µM (doses to about 57.7 µM), for the others: at the top dose activity change, negative = decrease; tau K18 P301L (four-repeat tau fragment) Alexa594 fluorescence, heparin fibrillization; 0.93% of 280,000 active; note: potency is the fitted concentration of half-maximal effect; nearly all actives have a fitted effect of over 55% in size
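Human K18 P301L tau (15 uM unlabeled plus 0.24 uM Alexa 594-labeled, final) in 100 mM sodium acetate pH 7 was mixed with compound and 20 uM heparin and incubated 6 hr at 37 C.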
Coupling enz: qHTS Assay for Inhibitors of Fructose-1,6-bisphosphate Aldolase from Giardia Lamblia: Coupling assay counterscreen; coupling enzyme system counterscreen, AmpLite Red fluorescence; activity change, negative = inhibition, % at 58.2 µM, hits read low; 0.67% of 290,000 active; in the data active = activity change below about -30%
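First, compound is pin-transferred into glyceraldehyde-3-phosphate coupling-enzyme reagent at 57.5 uM final and held 10 min at RT. Next, substrate, coupling system and AmpLite Red are added. After 20 min RT, fluorescence (525/598 nm) is read.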
Tau FP inhib: qHTS for Inhibitors of Tau Fibril Formation, Fluorescence Polarization | Potency, µM (series often up to 57.7 µM), inactives show top-dose activity, negative = inhibition, actives largely listed as inhibitors | Microtubule-associated protein tau (Homo sapiens), P10636 | K18 P301L tau heparin fibrillization, Alexa594 FP, 6 h | 0.39% of 280,000 active; note: potency is the fitted concentration of half-maximal effect; nearly all actives have a fitted effect of over 55% in size
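Recombinant K18 P301L […], labeled with Alexa 594 at 0.24 uM over 15 uM unlabeled; heparin inducer 20 uM final; 37 C, 6 hr; FP endpoint.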
USP1-UAF1 inh: Inhibitors of USP1/UAF1: Primary Screen; AID 743255, 2014; recombinant USP1/UAF1, Ub-Rhodamine cleavage fluorescence; 0.23% of 390,000 active; Potency, µM (titrated, usually from 57.1 µM), without a hit: at the top dose activity change, negative = inhibition, hits mostly inhibitors; Ubiquitin carboxyl-terminal hydrolase 1 (Homo sapiens), O94782; note: potency is the fitted concentration of half-maximal effect; nearly all actives have a fitted effect of over 60% in size
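1 nM enzyme complex + cpd, 15 min RT; start with Ub-Rho 150nM final; kinetic fluorescence ex 480/em 540, 6 reads q60 s. Buffer 50mM HEPES pH 7.8, 0.5mM EDTA, 0.1 mg/ml BSA, 1mM TCEP, 0.01% Tween-20.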
Starred values were filed as active, the others as inactive; ! = a repeat was not active; [ ] = another dose, or the depositor's remark. Most compounds without a hit are left out; they make up all but 2.3% or so of the library. Unless noted, calls come from the whole dose curve; as a rule, active = well fitted curve in the direction sought with a large enough effect; inconclusive = small, poorly fitted or top-dose-only effect, or another doubt; inactive = no such curve, though single readings can be large; an effect the other way counts as inactive or inconclusive. % is set by controls: 0 for no effect and ±100 for the full control effect.

Results for COc1cc2c(C#N)c(N3CCc4ccccc4C3)nc(N)c2c(N)n1 ?
Tau fibril ThT: inconclusive; Tau fluor cs: 14µM*[quencher]; Coupling enz: -49*; Tau FP inhib: 1%; USP1-UAF1 inh: -12%

What do the screens show for `Cc1ccc(NC(=S)N/N=C/c2c(C)[nH]c3ccccc23)cc1`?
Tau fibril ThT: inconclusive; Tau fluor cs: 14µM*[quencher]; Coupling enz: -2; Tau FP inhib: 9%; USP1-UAF1 inh: -13%

What do the screens show for `CCCn1c(SCC(=O)NC2CCC(C)CC2)n[nH]c1=O` (centres undefined)?
USP1-UAF1 inh: -19%

What do the screens show for `Cc1cccc(NC(=O)Cn2c(=O)n(CCc3c[nH]c4ccccc34)c(=O)c3cccnc32)c1`?
Tau fibril ThT: -13%; Tau fluor cs: 11µM*[quencher]; Coupling enz: 3; Tau FP inhib: -7%

How did O=Nc1c(-c2cccc([N+](=O)[O-])c2)nc2ncccn12 do in these assays?
Tau fibril ThT: 4µM*; Tau fluor cs: -29%; Coupling enz: -13; Tau FP inhib: 6.3µM*

Results for Cc1ccc2oc3c(c(=O)c2c1)C(c1ccc(F)cc1)N(c1nc(C)c(C)s1)C3=O (centres undefined) ?
Tau fibril ThT: 0%; Tau fluor cs: -2%; Tau FP inhib: -2%; USP1-UAF1 inh: -25%

What do the screens show for `CCCC[C@H]1C[C@@H]1[C@@H]1N(C(C)=O)[C@H](c2cccc(OC)c2)CC12CC2`?
Tau fibril ThT: inconclusive; Tau fluor cs: -7%; Coupling enz: -1; Tau FP inhib: 8%

How did COc1cc(OC)c(NC(=O)CCc2c(C)nc3ncnn3c2C)cc1Cl do in these assays?
Tau fibril ThT: -4%; Tau fluor cs: -9%; Tau FP inhib: 4%; USP1-UAF1 inh: -16%

Results for C=CCOC(=O)N[C@H](/C(C(=O)OC)=C(\C)NCc1ccccc1)c1cccc(F)c1 ?
Tau fibril ThT: 2%; Tau fluor cs: 0%; Coupling enz: 1; Tau FP inhib: -1%

What do the screens show for `Oc1[nH]c(=S)sc1C=C1N=c2ccccc2=N1`?
Tau fibril ThT: 14µM*; Tau fluor cs: -29%; Coupling enz: -2; Tau FP inhib: -1%; USP1-UAF1 inh: -11%

How did O=C(COc1ccccc1)NNc1c2ccccc2nc2ccccc12 do in these assays?
Tau fibril ThT: 5%; Tau fluor cs: 3%; Coupling enz: -6; Tau FP inhib: -1%; USP1-UAF1 inh: -14%

What do the screens show for `Cc1cc(=O)n(CCCO)c(O)c1C#N`?
Tau fibril ThT: inconclusive; Tau fluor cs: -3%; Coupling enz: -38*; Tau FP inhib: -8%; USP1-UAF1 inh: -23%

Results for COc1cc(/C=N/NC(=O)c2cncc(Br)c2)cc([N+](=O)[O-])c1O ?
Tau fibril ThT: 13µM*; Tau fluor cs: -26%; Coupling enz: 6; Tau FP inhib: 1%; USP1-UAF1 inh: -21%

What do the screens show for `CC(=O)c1cccc(N=Nc2c(C)[nH]c3ccccc23)c1`?
Tau fibril ThT: 10µM*; Tau fluor cs: 14µM*[quencher]; Coupling enz: -4; Tau FP inhib: -10%; USP1-UAF1 inh: -11%

What do the screens show for `CCN1CCN(C2=NC(=O)/C(=C/c3ccc(C)o3)S2)CC1`?
Tau fibril ThT: inconclusive; Tau fluor cs: -21%; Coupling enz: -34*; Tau FP inhib: -16%; USP1-UAF1 inh: -15%

What do the screens show for `CCOC(=O)CCCNC(=O)CSc1nc2ccc(OCC)cc2[nH]1`?
Tau fibril ThT: -8%; Tau fluor cs: -11%; Coupling enz: -9; Tau FP inhib: 7%; USP1-UAF1 inh: 1%

What do the screens show for `CCCCN(CC)Cc1ccc(CNS(=O)(=O)c2cc3c(cc2Cl)NC(=O)CO3)o1`?
Tau fibril ThT: -4%; Tau fluor cs: -8%; Tau FP inhib: inconclusive; USP1-UAF1 inh: inconclusive

How did CN(C)/C=C1/Sc2ccccc2C1=O do in these assays?
Tau fibril ThT: inconclusive; Tau fluor cs: -5%; Coupling enz: -4; Tau FP inhib: 2%; USP1-UAF1 inh: -1%

Results for Cc1ccc(NC(=S)c2nc3ccccc3[nH]2)c(C)c1 ?
Tau fibril ThT: inconclusive; Tau fluor cs: inconclusive; Coupling enz: 0; Tau FP inhib: 2%; USP1-UAF1 inh: -25%

How did O=C(O)C(S)[C@@H](S)C(=O)O (some centres undefined) do in these assays?
Tau fibril ThT: 7.9µM*; Tau fluor cs: -29%; Coupling enz: 0; Tau FP inhib: 11µM*

Results for C(=C\c1ccccc1)/C=N/Nc1nc2ccccc2[nH]1 ?
Tau fibril ThT: 7.9µM*; Tau fluor cs: inconclusive; Coupling enz: 1; Tau FP inhib: 11%; USP1-UAF1 inh: -27%

How did COc1ccc(NC(=O)CSc2nc(-c3cc(OC)c(OC)c(OC)c3)[nH]c2-c2ccc(F)cc2)cc1 do in these assays?
Tau fibril ThT: inconclusive; Tau fluor cs: 7.1µM*[quencher]; Tau FP inhib: 9%; USP1-UAF1 inh: -25%

Results for CCOC(=O)C1CCCN(C(=O)c2cc3c(=O)n(C)c4ccccc4c3s2)C1 (centres undefined) ?
Tau fibril ThT: -11%; Tau fluor cs: -7%; Tau FP inhib: -2%; USP1-UAF1 inh: -22%

Results for N=C1/C(=C/c2ccc(-c3cccc(C(=O)O)c3)o2)C(=O)N=C2SC=C(c3ccccc3)N12 ?
Tau fibril ThT: 4.5µM*; Tau fluor cs: -7%; Coupling enz: -10; Tau FP inhib: 15%; USP1-UAF1 inh: inconclusive

Results for CCOc1ccccc1NC(=O)c1sc2nc(-c3ccc(OC)cc3)ccc2c1N ?
Tau fibril ThT: inconclusive; Tau fluor cs: 3.5µM*[quencher]; Tau FP inhib: 13%; USP1-UAF1 inh: -4%

What do the screens show for `Cc1ccccc1OCC(=O)N/N=C/c1cccc(Oc2ccc([N+](=O)[O-])cc2[N+](=O)[O-])c1`?
Tau fibril ThT: inconclusive; Tau fluor cs: 6.3µM*[quencher]; Coupling enz: -49*; Tau FP inhib: -6%; USP1-UAF1 inh: -12%

What do the screens show for `Nc1nonc1N/N=C\c1ccccc1`?
Tau fibril ThT: -4%; Tau fluor cs: -13%; Coupling enz: 2; Tau FP inhib: 13%; USP1-UAF1 inh: -2%

How did c1ccc(-c2nnc(-c3ccccc3)nn2)cc1 do in these assays?
Tau fluor cs: -14%; Coupling enz: 0; Tau FP inhib: 7%; USP1-UAF1 inh: -8%

Results for O=S(=O)(O)c1ccc(Cl)c(Cl)c1 ?
USP1-UAF1 inh: -8%

How did N#Cc1ccc(NC(=O)Nc2cccc(C#N)c2)cc1 do in these assays?
Tau fibril ThT: inconclusive; Tau fluor cs: inconclusive; Coupling enz: -1; Tau FP inhib: inconclusive; USP1-UAF1 inh: -13%

How did CC1(OC(=O)C2CCCC2)C(=O)C=C2C=C(c3ccsc3)N(C(CO)CO)C=C2C1=O (centres undefined) do in these assays?
Tau fibril ThT: inconclusive; Tau fluor cs: -7%[11.6 µM]; Coupling enz: -31*!; Tau FP inhib: -7%[11.6 µM]; USP1-UAF1 inh: -23%

What do the screens show for `CC(=O)c1ccc(NC(=O)c2ccc3c(c2)N(Cc2cccc(Cl)c2)C(=O)c2ccccc2S3=O)cc1` (centres undefined)?
Tau fibril ThT: inconclusive; Tau fluor cs: -25%; Tau FP inhib: inconclusive; USP1-UAF1 inh: -17%

Assay outcomes deposited in PubChem BioAssay by National Center for Advancing Translational Sciences (NCATS).
